Among the test systems are GRK4; GRK7; GSK3A; GSK3B; HCK; HIPK1; HIPK2; HIPK3; HIPK4.
Holding throughout (settings): concentration: 1 μM, replicates: in singlicate, n = 1
For another test, the system named is T1, HASPIN.
T1 construct: gene GSG2

“And” between values parts separate entries of the source, which are not always exact repeats. Identical values can stand only once. Like-named read-outs stand apart in the source and are kept apart here.
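Also: KINOMEscan kinase panel screen.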

Take `CNc1ncnc2[nH]ncc12` [SKF-18355]: the “%Inh” value in the test with GRK4 amounted to 4%; in the test on GRK7, 0%; in the test on GSK3A, 0%; in the test on GSK3B, 25%; in the test on HASPIN, 44%; in the test on HCK, 16%. The “%Inh” value in the test with HIPK1 came to 42%; with HIPK2, 0%; in the test with HIPK3, 12%; in the test on HIPK4, 0%.
Turning to `CCn1cnc2c(N)ncnc21` [GW345098], the “%Inh” value is on record as 0% in the test on GRK4; 0% with GRK7; 6% in the test on GSK3A; 9% with GSK3B; 25% in the test with HASPIN; 30% with HCK. Also, the “%Inh” value in the test with HIPK1 is reported as 33%; with HIPK2, 5%; in the test on HIPK3, 30%; in the test with HIPK4 it was 0%.
As to `COc1ccc(S(=O)(=O)NC2CCN(c3cc(C)nc(Nc4cccc(C#N)c4)n3)CC2)cc1.O=C(O)C(F)(F)F` [GSK1653539], the “%Inh” value in the test with GRK4 is given as 0%; in the test on GRK7 it was 0%; in the test on GSK3A, 6%; with GSK3B, 0%; in the test on HASPIN, 22%; in the test with HCK, 0%. For the same compound, the “%Inh” value in the test with HIPK1 amounted to 0%; in the test on HIPK2, 0%; with HIPK3 it was 4%; with HIPK4, 0%.
Regarding `COc1ccc(Nc2nccc(N3CCC(NC(=O)Nc4cccc(C(C)=O)c4)C3)n2)cc1` (centres unmarked) [GSK1379731], the “%Inh” value with GRK4 is listed as 0%; with GRK7 it was 0%; in the test on GSK3A it was 22%; with GSK3B it was 7%; with HASPIN, 17%; in the test on HCK, 0%. For the same compound, the “%Inh” value with HIPK1 was 0%; in the test with HIPK2 it was 0%; with HIPK3, 1%; with HIPK4 it was 0%.
With `CCc1nc(-c2cccc(C)c2)c(-c2ccnc(NCc3ccccc3)c2)s1`, the “%Inh” value in the test with GRK4 turned out to be 9%; in the test on GRK7, 0%; in the test with GSK3A it was 12%; in the test on GSK3B, 0%; with HASPIN, 41%; with HCK, 5%. In addition, the “%Inh” value with HIPK1 is listed as 21%; in the test with HIPK2 it was 0%; in the test on HIPK3 it was 0%; with HIPK4, 7%.
In the case of `O=C(NOCC1CC1)c1ccc(F)c(F)c1Nc1ccc(I)cc1Cl`, the “%Inh” value in the test with GRK4 was 0%; with GRK7, 0%; with GSK3A, 0%; in the test on GSK3B, 0%; in the test on HASPIN, 30%; in the test on HCK, 0%. Besides, the “%Inh” value in the test on HIPK1, in the test with HIPK2, in the test on HIPK3 and in the test on HIPK4 was 0% each time.
For the compound `Cn1cc(-c2ccc3c(c2)CCN3C(=O)Cc2ccccc2Cl)c2c(N)ncnc21` [GSK2608885], the “%Inh” value in the test with GRK4 was determined as 0%; in the test on GRK7 it was 0%; in the test on GSK3A it was 0%; in the test on GSK3B, 9%; in the test with HASPIN, 0%; in the test on HCK, 99.4%. The “%Inh” value was determined as 0% in the test with HIPK1, 0% in the test on HIPK2, 14% with HIPK3 and 36% in the test with HIPK4.
Regarding `Nc1nc(-c2ccc3c(N)n[nH]c3c2)cc(N2CCCC2)n1` [GSK2227430], the “%Inh” value with GRK4, with GRK7, in the test with GSK3A, with GSK3B, in the test with HASPIN and with HCK was 0% in each case. Besides, the “%Inh” value is recorded as 5% with HIPK1, 0% with HIPK2, 0% in the test with HIPK3 and 0% with HIPK4.
On to `Cc1nnc(-c2ccc(C)c(-c3ccc(C(=O)Nc4ccc(NS(C)(=O)=O)cc4)cc3)c2)o1` [GW702865], for which the “%Inh” value worked out at 0% in the test on GRK4; 0% with GRK7; 5% with GSK3A; 0% in the test with GSK3B; 46% with HASPIN; 0% in the test with HCK. Also, the “%Inh” value in the test with HIPK1 was 0%; in the test with HIPK2, 0%; in the test with HIPK3, 12%; with HIPK4 it was 0%.
In the case of `C[C@@H](Oc1cc(-n2cnc3ccc(NC(=O)NC(C)(C)C)cc32)sc1C(N)=O)c1ccccc1Cl` [GSK346294], the “%Inh” value in the test on GRK4 came to 0%; with GRK7 it was 0%; in the test with GSK3A, 18%; in the test on GSK3B, 21%; in the test with HASPIN it was 1%; in the test on HCK, 0%. The “%Inh” value in the test with HIPK1 was determined as 9%; in the test with HIPK2 it was 0%; in the test with HIPK3, 26%; in the test with HIPK4, 0%.
For `Cl.Cl.Cl.Fc1ccc(-c2ncn(C3CCNCC3)c2-c2ccnc(Nc3ccccc3)n2)cc1` [SB-238039], the “%Inh” value with GRK4 (1 µM) was 8% and 46%; with GRK7 (1 µM) it was 0% and 37%; in the test with GSK3A (1 µM) it was 57% and 10%; in the test on GSK3B (1 µM) it was 47% and 17%; in the test with HASPIN (1 µM) it was 58% and 0%; in the test with HCK (1 µM), 65% and 34%. The “%Inh” value in the test on HIPK1 (1 µM) is 29% and 64%; in the test with HIPK2 (1 µM) it was 31% and 30%; in the test with HIPK3 (1 µM) it was 8% and 0%; in the test on HIPK4 (1 µM) it was 17% and 0%.
With `CSc1ccc(-c2cc3ncnc(SCC(=O)O)c3s2)cc1`, the “%Inh” value in the test with GRK4 came out at 0%; with GRK7, 2%; with GSK3A, 0%; in the test with GSK3B, 0%; with HASPIN, 0%; with HCK, 33%. Further, the “%Inh” value with HIPK1 came to 55%; with HIPK2, 52%; with HIPK3, 33%; in the test with HIPK4 it was 22%.
As to `CCc1ccnc(/C=C/c2n[nH]c3cc(Sc4ccccc4C(=O)NC)ccc23)c1`, the “%Inh” value in the test on GRK4 worked out at 2%; in the test with GRK7, 0%; in the test on GSK3A it was 2%; in the test on GSK3B, 6%; in the test with HASPIN, 11%; with HCK, 0%. Moreover, the “%Inh” value in the test with HIPK1 came to 3%; in the test on HIPK2, 0%; in the test on HIPK3 it was 6%; in the test on HIPK4, 15%.
In the case of `Fc1ccc(-c2nn3c(OCC(F)(F)F)cccc3c2-c2ccncc2)cc1` [GW514784], the “%Inh” value in the test on GRK4 is 0%; in the test on GRK7, 0%; in the test on GSK3A, 10%; in the test on GSK3B it was 0%; in the test on HASPIN, 67%; with HCK it was 0%. The “%Inh” value stood at 0% with HIPK1, 0% in the test with HIPK2, 5% with HIPK3 and 0% in the test with HIPK4.
`[2H]C([2H])(c1cccc(C(F)(F)F)c1C)n1ccn2c(=O)nc(N3CCOCC3)cc12` [GSK2336394]: the “%Inh” value in the test on GRK4 stood at 0%; in the test on GRK7, 0%; with GSK3A, 9%; with GSK3B, 0%; in the test on HASPIN, 0%; with HCK, 0%. For the same compound, the “%Inh” value in the test with HIPK1 is reported as 0%; in the test on HIPK2, 0%; in the test on HIPK3 it was 9%; in the test with HIPK4 it was 0%.
On to `COc1ccc(Nc2ncc(C#N)c(Nc3ccccc3C(N)=O)n2)cc1N1CCN(C)CC1.Cl` [GSK1558669], for which the “%Inh” value is reported as 96% with GRK4; 46% with GRK7; 99.8% in the test on GSK3A; 99.8% in the test on GSK3B; 88% with HASPIN; 98.8% in the test with HCK. Moreover, the “%Inh” value with HIPK1 was determined as 100%; in the test on HIPK2, 98.8%; in the test on HIPK3, 99.8%; in the test on HIPK4 it was 89%.
With `O=c1cc(N2CCOCC2)nc2n(Cc3cccc(F)c3)ccn12` [GSK2297430], the “%Inh” value is listed as 1% with GRK4; 0% in the test with GRK7; 0% in the test on GSK3A; 11% in the test on GSK3B; 4% with HASPIN; 0% with HCK. In addition, the “%Inh” value was determined as 0% in the test on HIPK1, 0% in the test on HIPK2, 9% in the test on HIPK3 and 0% with HIPK4.

The values above are taken from PMC5540273 (PLoS ONE, 2017).
